From PubChem BioAssay
Avidin bead fluor: compound fluoresces at 488/530 nm on avidin beads. compound fluorescence 488/530 nm, flow cytometry; hits give high values. fluorescence (KMESF) at 10 µM. 220,000 tested, 0.38% active; in the data active = fluorescence above about 47
RGS16-Gao HTS: regulators of human RGS16-Galphao interaction; bead-based flow cytometry RGS16-Galphao binding, fluorescence; actives lie on both sides; binding response (% of control), % at 10 µM; 220,000 tested, 0.38% active;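 also: Galphao activated by GDP with aluminum fluoride before binding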
GSH bead fluor: GSH bead compound fluorescence profile; GSH beads flow cytometry, compound fluorescence 488/530 nm; hits give high values; fluorescence (KMESF) at 10 µM; 190,000 tested, 0.25% active; AID 1776; in the data active = fluorescence above about 89;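 also: glutathione beads carrying GST-tagged Bcl family fusion proteins plus one bare bead set; values are compound well signal with DMSO vehicle wells as background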
RGS8-Gao reg: modulates binding of RGS8 to human Galphao; P09471; multiplexed bead flow cytometry; actives lie on both sides; response (percent of control binding), % at 10 µM; 220,000 tested, 0.34% active; in the data active = response below about 60% or above about 140%; inactive = in between;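 also: Galphao activated as the GDP aluminium fluoride complex binding bead-coupled RGS8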
Target sequence (P09471 whole entry, looked up): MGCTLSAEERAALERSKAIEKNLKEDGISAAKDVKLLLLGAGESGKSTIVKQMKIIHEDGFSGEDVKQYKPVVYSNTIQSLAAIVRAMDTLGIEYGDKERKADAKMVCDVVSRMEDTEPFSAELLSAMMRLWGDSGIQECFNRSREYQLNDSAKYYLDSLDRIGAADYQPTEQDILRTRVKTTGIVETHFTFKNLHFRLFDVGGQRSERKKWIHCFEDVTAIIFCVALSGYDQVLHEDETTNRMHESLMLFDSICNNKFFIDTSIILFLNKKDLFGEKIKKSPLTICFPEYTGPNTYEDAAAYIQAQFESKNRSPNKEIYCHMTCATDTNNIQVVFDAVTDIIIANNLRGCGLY
RGS7-Gao reg: human RGS7-Galphao interaction regulation; Multiplexed bead flow cytometry, RGS7-Galphao binding; actives lie on both sides; binding response (% of control), % at 10 µM; 220,000 tested, 0.35% active; in the data active = binding response below about 49% or above about 150%; inconclusive = no clear call, values can overlap the other calls; inactive = in between;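 also: fluorescent Galphao held in activated GDP-AlF4 state binding bead-coupled RGS7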
RGS4-Gao reg: modulates binding of RGS4 to human Galphao; P09471; Multiplexed bead flow cytometry; actives lie on both sides; binding response (% of control), % at 10 µM; 220,000 tested, 0.33% active; in the data active = binding response below about 49% or above about 150%; inactive = in between;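 also: fluorescent Galphao activated with aluminum fluoride binding bead-coupled RGS4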
RGS-Gao: RGS4-Galphao interaction regulator (human); shares compounds with RGS16-Gao HTS; multiplexed bead flow cytometry, RGS–Galpha-o binding; RGS4–Galpha-o binding response, % at 10 µM; 1,600 tested, 99% active; AID 1504;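 also: fluorescently labeled Galpha-o bound to GDP with aluminium fluoride binding biotinylated RGS beads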
Biotin-avidin: interferes with biotinylated probe binding to avidin beads; shares compounds with RGS16-Gao HTS; streptavidin beads, fluorescein-biotin binding, flow cytometry; inhibition, % at 10 µM; 1,700 tested, under 10 active; AID 1783;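 active = inhibition above 50%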;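 also: median green fluorescence of gated singlet beads compared with DMSO control wells; 0% = DMSO wells and 100% = complete loss of bead fluorescence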
RGS8-Gao confirm: RGS8-Galphao interaction regulation, single point confirmation. shares compounds with RGS16-Gao HTS. bead-based flow cytometry RGS8-Galphao binding, fluorescence; actives lie on both sides. binding response (% of control), % at 10 µM. 1,700 tested, 3% active. AID 1836; in the data active = binding response below about 72% or above about 130%; inactive = in between;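 also: Galphao activated as GDP AlF4 complex before binding bead RGS8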
RGS7-Gao single: RGS7-Galphao interaction regulation, single point confirmation; shares compounds with RGS16-Gao HTS; bead-based flow cytometry RGS7-Galphao binding; actives lie on both sides; response (percent of control binding), % at 10 µM; 1,700 tested, 7.8% active; AID 1837; in the data active = response below about 75% or above about 130%; inactive = in between;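 also: fluorescent Galphao activated with GDP and aluminum fluoride binding bead-coupled RGS7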
RGS16-Gao conf: RGS16-Galphao interaction regulation, single point confirmation; AID 1838; shares compounds with RGS16-Gao HTS; 1,700 tested, 4% active; bead-based flow cytometry, RGS16-Galphao binding; actives lie on both sides; response (% of control binding), % at 10 µM; in the data active = response below about 74% or above about 130%; inactive = in between;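 also: Galphao activated as the GDP aluminium fluoride complex binding bead-coupled RGS16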
RGS4-Gao confirm: RGS4-Galphao interaction regulation, single point confirmation; shares compounds with RGS16-Gao HTS; RGS4-Galphao binding, multiplexed bead flow cytometry; actives lie on both sides; binding response (% of control), % at 10 µM; 1,700 tested, 4% active; in the data active = binding response below about 74% or above about 130%; inactive = in between
RGS19-Gao conf: confirmation of regulators of human RGS19-Galphao interaction | AID 1841 | 1,700 tested, 5% active | shares compounds with RGS16-Gao HTS | response (percent of control binding), % at 10 µM | bead-based flow cytometry RGS19-Galphao binding; actives lie on both sides; in the data active = response below about 50% or above about 160%; inactive = in between;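 also: 100% = no compound control and 0% = blank background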
Target sequence (P09471 whole entry, looked up): as above
Target sequence (P49795 whole entry, looked up): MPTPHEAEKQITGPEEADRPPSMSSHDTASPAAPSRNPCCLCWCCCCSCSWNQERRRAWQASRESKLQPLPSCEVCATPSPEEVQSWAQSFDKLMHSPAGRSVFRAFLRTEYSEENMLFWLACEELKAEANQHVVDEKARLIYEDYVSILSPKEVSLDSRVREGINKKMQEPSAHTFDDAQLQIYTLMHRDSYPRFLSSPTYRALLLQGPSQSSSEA
Numbers without * were called inactive; i = inactive; ? = inconclusive; . = no result shown; [ ] = dose if it differs, or a comment. Sampled rows, rich in hits. Any-hit rate of the full collection: about 1.2%. Unless noted, no rule for the calls is given here.

SMILES	Avidin bead fluor	RGS16-Gao HTS	GSH bead fluor	RGS8-Gao reg	RGS7-Gao reg	RGS4-Gao reg	Biotin-avidin	RGS8-Gao confirm	RGS7-Gao single	RGS16-Gao conf	RGS4-Gao confirm	RGS19-Gao conf	others
COC(=O)c1[nH]c2cccc(OC)c2c1NC(=O)CCN1CCC(C)CC1	33	101	22	101	100	100	.	.	.	.	.	.
CC1CCN(C(=O)c2ccc(NS(C)(=O)=O)cc2)CC1	.	.	48	.	.	.	1	101	104	101	102	88
N#CC1=C(N)C2=C(N3CCCCC3)CCCC2C1(C#N)C#N (configuration not stated)	4	118	5	107	102	102	.	.	.	.	.	.
OCCNc1nc(-c2ccccc2)nc2c1oc1ccccc12	7	87	.	95	?	89	.	.	.	.	.	.
Cc1cccc(-c2nnc3sc(-c4ccccc4)nn23)c1	.	.	41	.	.	.	2	95	90	93	95	87
Nc1[nH]nc2nc(-c3ccccc3)[nH]c(=O)c12	6	101	.	101	?	100	.	.	.	.	.	.
Cc1nc(N2CCOCC2)nc(Oc2ccccc2F)c1[N+](=O)[O-]	7	77	.	91	?	72	.	.	.	.	.	.
O=C(OCC(=O)N1CCc2ccccc21)c1ccccc1	5	106	27	103	103	106	.	.	.	.	.	.
COC(=O)c1cc2c(ccn2-c2ccc(F)cc2)n1CC(C)C	10	100	10	103	97	97	.	.	.	.	.	.
COc1ccc(NC(=O)/C(C#N)=C\c2ccc(N3CCOCC3)o2)cc1	15	102	13	99	102	103	.	.	.	.	.	.
Cc1ccc(-c2c[n+](CC(=O)OCc3ccccc3)c3n2CCC3)cc1	-2	7.7*	13	13*	9.5*	12*	-2	103	96	103	99	94
Cc1nc2c(oc3ccc(Cl)cc32)c(=O)[nH]1	6	99	.	102	?	100	.	.	.	.	.	.
O=C(CO/N=C/c1ccccc1O)N1CCc2ccccc21	16	191*[activator]	5	122	115	114	-1	99	95	95	98	102	RGS-Gao=114*
Cc1c(NC(=O)Nc2ccc3c(c2)OCO3)c(=O)n(-c2ccccc2)n1C	149*	120	24	104	227*[activator]	122	-1	100	97	101	101	101	RGS-Gao=122*
CCOC(=O)C1CCCN(C2CC(=O)N(c3ccccc3)C2=O)C1 (configuration not stated)	10	96	12	95	86	94	.	.	.	.	.	.
O=C(c1ccco1)N1CCN(c2cc(N3CCOCC3)c(F)cc2[N+](=O)[O-])CC1	6	99	20	99	96	101	.	.	.	.	.	.
Cc1cc(C)c2oc(C(=O)Nc3ccc(S(=O)(=O)N4CCCC(C)C4)cc3)cc(=O)c2c1 (configuration not stated)	93*	146	17	103	168*[activator]	152*[activator]	-2	104	98	102	103	107
CCNC(=O)CSc1nnc(CN2CCCCCC2=O)n1-c1ccccn1	26	109	15	103	103	103	.	.	.	.	.	.
Cc1noc(C)c1CSc1nnc2sc3ccccc3n12	7	107	4	104	104	105	.	.	.	.	.	.
CCCS(=O)(=O)N1CCCC(C(=O)NCCCN2CCN(c3cccc(Cl)c3)CC2)C1 (configuration not stated)	150*	668	29	146*[activator]	234*[activator]	295*[activator]	1	97	92	90	92	59
CSc1nc(N)nc(C2CC2)n1	5	97	.	66	?	96	-2	99	94	96	100	106
COc1ccc(Cn2c(=O)n(Cc3ccco3)c(=N)c3c4c(sc32)COC(C)(C)C4)cc1	125*	117	27	101	175*[activator]	115	2	102	100	104	102	97	RGS-Gao=115*
Cc1cc(-c2n[nH]c(=S)n2Cc2ccco2)n(C)n1	7	10*	14	76	93	90	1	102	105	98	102	89	RGS-Gao=90*
O=C(CCC1CCCCC1)Nc1cccnc1	.	.	38	.	.	.	2	102	100	100	101	100
COc1cccc(NC(=O)CSc2ncnc3c2cnn3Cc2ccccc2)c1	12	101	33	101	96	102	.	.	.	.	.	.
SMILES	Avidin bead fluor	RGS16-Gao HTS	GSH bead fluor	RGS8-Gao reg	RGS7-Gao reg	RGS4-Gao reg	Biotin-avidin	RGS8-Gao confirm	RGS7-Gao single	RGS16-Gao conf	RGS4-Gao confirm	RGS19-Gao conf	others
CN1CCCC(OC(=O)c2cccc(Cl)c2)C1 (configuration not stated)	4	101	.	102	?	102	.	.	.	.	.	.
Clc1cc2cccnc2c2ccccc12	-4	i	10	3.0*	-24*	-47*	-1	98	102	100	102	96
CCCCNc1n[n+](C)c(-c2cccc(C)c2)s1	8	102	.	95	?	101	.	.	.	.	.	.
O=c1c2c3c(sc2nc(NCCOCCO)n1Cc1ccco1)CCCCC3	1	32	.	46*	?	39*	2	103	106	105	106	121
COc1ccc(N=Cc2ccc(-c3ccccc3)o2)cc1	13	102	13	101	100	98	.	.	.	.	.	.
O=C(Nc1ccccn1)NC1CCS(=O)(=O)C1 (configuration not stated)	9	-92*	16	80	82	76	-1	101	98	102	101	103	RGS-Gao=76*
CCN(CC)S(=O)(=O)c1cc(C)ccc1NC(=S)Nc1cccnc1	23	102	13	100	102	100	.	.	.	.	.	.
Cc1sc(N)c(C(=O)c2ccccc2)c1C	248*	113	10	87	253*[activator]	126	1	90	97	88	94	77	RGS-Gao=126*
